The source of these data is PubChem BioAssay (NCATS).

A number with no mark means an inactive call. How the calls were made is not given here.
Potency means the concentration at half of the fitted maximal effect.

The test system of the test is HIV-1 nucleocapsid protein NCp7 (binding to TG oligonucleotide). Kind of test: HIV Nucleocapsid (AID 346).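 Further: potency is for inhibitors that block NC binding and lower polarization.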 The settings on record: HIV-1 NC / fluorescein-TGTGTGTG probe, fluorescence polarization. In a few lines: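 Fluorescence polarization readout: labelled TG4xF oligo (10 nM) with 100 nM nucleocapsid protein, high-salt (250mM NaCl) Hepes pH 7.5 buffer containing zinc and fresh reducing agents. Compounds added by pin tool; incubation 1 hr, room temperature.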
A general note: Polarisation of emitted light reports the rotation of a fluorescent probe.
As for `COc1ccc(CNc2cc(-c3cccc(NS(C)(=O)=O)c3)ncn2)c(OC)c1`, the Potency is more than 20 µM. Next, `COc1ccccc1CN1CC[C@@]2(CCCN(C(=O)c3cccc(F)c3)C2)C1`: more than 20 µM. Next, `COc1ccccc1CCn1c(=O)c(CCc2ccccc2)nc2cncnc21`: more than 20 µM. Next, `CN(C)c1ncc2ncc(=O)n(C)c2n1`: more than 20 µM; `O=C(Nc1ccccc1)N1CCCC2(CCN(C(=O)c3cnccn3)CC2)C1`: more than 20 µM. Turning to `COc1ccc(-n2c(=O)c(-c3cc(F)cc(F)c3)nc3cncnc32)cc1`, the Potency was more than 20 µM. For `O=c1c(-c2ccc(F)cc2)nc2cnc(Nc3ccccc3)nc2n1Cc1cccs1`, the Potency was more than 4 µM. With `Cn1cc(-c2nc3cncnc3n(CCN)c2=O)c2ccccc21`, the Potency was more than 20 µM. In the case of `O=c1c(-c2ccccc2)nc2cnc(N3CCOCC3)nc2n1CCc1ccccc1`, the Potency was more than 20 µM. With `O=C(Nc1ccccc1)N1CC[C@@]2(CCCN(C(=O)c3csnn3)C2)C1`, the Potency is more than 20 µM.

On to `Cc1nc2cnc(N3CCOCC3)nc2n(Cc2cccs2)c1=O`, for which the Potency is more than 20 µM. In the case of `CC(=O)N1CCC2(CC1)CN(Cc1ccccc1)C2`, the Potency is more than 20 µM. Regarding `O=c1c(CCc2ccccc2)nc2cnc(N3CCOCC3)nc2n1CCc1ccccc1`, the Potency is more than 20 µM. Regarding `CN1CCN(c2ncc3nc(-c4cccs4)c(=O)n(-c4ccccc4)c3n2)CC1`, the Potency is 16.7 µM. For `CC(C)NC(=O)N1CCC2(CC1)CCN(C(=O)c1ccco1)CC2`, the Potency is more than 20 µM.

As for `CS(=O)(=O)Nc1cccc(-c2ccc3ncnc(N4CCOCC4)c3c2)c1`, the Potency is more than 20 µM.

As for `CN(C)c1ncc2nc(-c3ccc(F)cc3)c(=O)n(Cc3ccc(F)cc3)c2n1`, the Potency is more than 20 µM. Take `COc1ccccc1-c1cncnc1NCc1ccccc1`: the Potency is more than 20 µM. Regarding `COCCn1c(=O)c(-c2ccc(Cl)cc2)nc2cnc(Oc3cccc(Cl)c3)nc21`, the Potency was more than 20 µM. As for `CC(=O)N1CCC2(CC1)CN(C(c1ccccc1)c1ccccc1)C2`, the figure is more than 20 µM; as for `O=C(Oc1ccccc1)N1CCC2(CC1)CCN(c1ccncc1)CC2`, more than 20 µM; as for `COCC(=O)N1CCC2(CCCN(c3ncccn3)C2)CC1`, more than 20 µM.

As to `CN1CCN(c2ncncc2-c2cccnc2)CC1`, the Potency was more than 20 µM. Next, `COc1ccc(CNc2ccnc(-c3ccccc3CN(C)C)n2)c(OC)c1`: more than 20 µM.

Consider `COc1ccccc1CNc1ccnc(-c2ccoc2)n1`, for which the Potency is more than 20 µM. On to `Clc1ccccc1-c1nccc(-n2ccnc2)n1`, for which the Potency is more than 20 µM. Turning to `COc1ccc2[nH]cc(CCNc3nc(-c4cccc(NS(C)(=O)=O)c4)nc4ccccc34)c2c1`, the Potency was more than 20 µM. As to `O=C(Oc1ccccc1)N1CCC[C@@]2(CCN(c3ncccn3)C2)C1`, the Potency was more than 20 µM.

Turning to `Cc1nc2cncnc2n(Cc2ccccc2Cl)c1=O`, the Potency was more than 20 µM. Regarding `COc1cccc(-c2nc(NCc3ccc(OC)cc3OC)c3ccccc3n2)c1`, the Potency is more than 20 µM. As for `CS(=O)(=O)N1CCC2(CCN(Cc3ccc(C#N)cc3)CC2)CC1`, the figure is more than 20 µM. As for `COc1ccc(-n2c(=O)c(-c3cccs3)nc3cnc(Oc4ccccc4)nc32)cc1`, the Potency is more than 4 µM. `Cc1noc(C)c1-c1nc(NCCN2CCOCC2)c2ccccc2n1`: the Potency is more than 20 µM. Turning to `Cc1cccc(CNc2ncnc3ccc(-c4ccc(C(=O)N(C)C)cc4)cc23)c1`, the Potency is more than 20 µM. For `COc1cccc(Nc2ncc3nc(C)c(=O)n(C4CC4)c3n2)c1`, the Potency was more than 20 µM. With `COc1ccccc1-c1nccc(-n2ccnc2)n1`, the Potency was more than 20 µM.

Regarding `Cn1c(=O)c(-c2cccc(C#N)c2)nc2cnc(Oc3ccccc3)nc21`, the Potency is more than 20 µM. On to `COc1ccc(C(=O)N2CCC3(CCCN(C(=O)Nc4cccc(F)c4)C3)CC2)cc1`, for which the Potency was more than 20 µM. Turning to `COc1cccc(Nc2ncc3ncc(=O)n(CCC#N)c3n2)c1`, the Potency is more than 20 µM. As for `Cc1nc2cnc(N3CCNCC3)nc2n(CCC#N)c1=O`, the Potency is more than 20 µM.
